# HSV augment – increases HSV replication in cells | HSV replication augmentation in cells, fold increase | maximum fold increase | AID 1956 | 220,000 compounds, 0.005% hits; in the data active means maximum fold increase above about 1.5; tested in PC3 cells
# NPR2 activator – GC-B (human) receptor activation; HEK293-GC-B cells, CNP EC30, cGMP TR-FRET; 0% at EC30 CNP, 100% saturating CNP; activation, % at 10 µM; 370,000 compounds, 0.11% hits;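 active means activation at 10 µM reaching about 35% in either raw or pattern-adjusted values, limit read from the data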
# Target sequence (P20594 whole entry, looked up): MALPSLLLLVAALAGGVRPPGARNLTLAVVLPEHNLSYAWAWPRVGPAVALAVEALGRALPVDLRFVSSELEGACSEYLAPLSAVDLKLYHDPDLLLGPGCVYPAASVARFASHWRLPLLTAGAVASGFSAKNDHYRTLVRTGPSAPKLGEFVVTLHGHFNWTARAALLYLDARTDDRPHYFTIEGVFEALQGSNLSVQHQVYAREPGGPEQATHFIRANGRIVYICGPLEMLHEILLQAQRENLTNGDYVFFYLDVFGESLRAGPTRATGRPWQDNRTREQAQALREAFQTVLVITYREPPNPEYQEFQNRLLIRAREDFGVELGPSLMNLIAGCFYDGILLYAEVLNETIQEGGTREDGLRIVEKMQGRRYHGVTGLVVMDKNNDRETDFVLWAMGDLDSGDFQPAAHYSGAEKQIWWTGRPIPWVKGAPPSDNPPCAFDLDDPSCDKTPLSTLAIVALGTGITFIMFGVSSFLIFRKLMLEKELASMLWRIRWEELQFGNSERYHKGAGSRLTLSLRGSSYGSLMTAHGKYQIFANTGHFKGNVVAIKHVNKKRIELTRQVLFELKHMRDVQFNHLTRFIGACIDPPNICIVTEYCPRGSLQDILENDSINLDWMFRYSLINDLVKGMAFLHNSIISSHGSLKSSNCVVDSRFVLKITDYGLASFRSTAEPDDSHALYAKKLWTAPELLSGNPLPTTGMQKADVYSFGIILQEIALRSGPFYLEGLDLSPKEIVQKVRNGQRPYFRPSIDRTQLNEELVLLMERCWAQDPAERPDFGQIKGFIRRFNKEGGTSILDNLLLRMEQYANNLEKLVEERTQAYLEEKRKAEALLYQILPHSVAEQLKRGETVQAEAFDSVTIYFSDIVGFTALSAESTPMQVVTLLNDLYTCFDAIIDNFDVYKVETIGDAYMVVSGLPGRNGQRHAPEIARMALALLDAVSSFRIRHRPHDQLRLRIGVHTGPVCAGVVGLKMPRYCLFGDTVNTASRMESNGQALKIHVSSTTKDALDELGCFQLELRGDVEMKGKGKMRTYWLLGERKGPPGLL
# Efflux pump inh – inhibitors of Candida antifungal efflux pumps expressed in yeast. AID 485275. inhibition, % at 10 µM. 330,000 compounds, 0.44% hits. S. cerevisiae Candida pump triplex, Nile Red efflux;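 active means plate passing quality check with inhibition over a set limit, or well fluorescence over plate mean plus 4 SD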;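 further: Nile Red retained in pooled yeast measured as flow cytometry median fluorescence; 0% = buffer negative control and 100% = Enniatin B positive control; higher means more Nile Red kept so more efflux inhibition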
# NPR1 activator – GC-A (human) enzyme activation; P16066; activation, % at 10 µM; HEK293 GC-A cells, cGMP TR-FRET, EC30 ANP; 0% at EC30 ANP, 100% saturating ANP; 370,000 compounds, 0.14% hits; in the data active means activation above about 40%
# A1 inh – inhibitors of the anti-apoptotic protein A1, read as caspase activation; caspase activation, % (no concentration beside the values); 330,000 compounds, 0.066% hits; MEF A1-2A-BIM cells, Caspase-Glo 3/7 luminescence, 3 h; percent of clofoctol response, vehicle zero;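 active means over half of replicate activation scores above 10%, or exactly half above 10 with the replicate mean above 10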
# TAG inh – inhibitors of triacylglycerol accumulation | 230,000 compounds, 0.66% hits | inhibition, % at 12.5 µM | H9c2 cells, Nile Red lipid (TAG) fluorescence; cells loaded with 200 µM oleic acid;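 active means pattern-corrected inhibition of lipid staining of at least 50% with the nuclear-stain viability signal not falling by more than 50%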;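 further: 0% = DMSO wells and 100% = triacsin C control wells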
# Cmpd fluor yeast – flagged as fluorescent in efflux inhibitor counter-screen; 1,700 compounds, 4% hits; S. cerevisiae AD/pABC3, compound fluorescence, flow cytometry; fluorescence ratio to DMSO, % at 10 µM; AID 588517; shares compounds with Efflux pump inh;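 active means fluorescence ratio to DMSO above its plate's cutoff, the plate mean ratio plus 5 SD, cut at about 210% in these data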;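 further: unstained yeast with no Nile Red so the signal is compound autofluorescence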
# Mdr1 pump inh – inhibitors of Candida albicans Mdr1 efflux pump | shares compounds with Efflux pump inh | S. cerevisiae AD/CaMDR1, Nile Red efflux, flow cytometry | inhibition, % at 10 µM | 1,700 compounds, 1% hits | AID 588518; in the data active means inhibition above about 26%;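 further: 0% = DMSO vehicle and 100% = reference inhibitor; higher means more Nile Red retained so more efflux inhibition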
# CaCdr2 efflux inh – blocks the Candida albicans Cdr2 efflux pump in yeast | AID 588520 | 1,700 compounds, 4% hits | S. cerevisiae AD/CaCDR2, Nile Red retention, flow cytometry | shares compounds with Efflux pump inh | Nile Red retention ratio vs DMSO, % at 10 µM; in the data active means Nile Red retention ratio vs DMSO above about 190%;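 further: higher ratio means more blocking of Cdr2 efflux of the dye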
# Cdr1 pump inh – Candida Cdr1 efflux pump inhibition; shares compounds with Efflux pump inh; S. cerevisiae AD/CaCDR1, Nile Red efflux, flow cytometry; inhibition, % at 10 µM; 1,700 compounds, 1% hits; AID 588522;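 active means inhibition above the screen-wide mean plus twice its standard deviation, cut at about 32% in these data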
# H9c2 TAG conf – confirmation of triacylglycerol accumulation inhibitors | shares compounds with TAG inh | H9c2 lipid accumulation, Nile Red fluorescence; cells loaded with 200 µM oleic acid | inhibition, % at 12.5 µM | 990 compounds, 71% hits | AID 651629;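 active means mean inhibition across replicates of 40% or more; inactive means mean inhibition below 40%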;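 further: plate controls were DMSO only wells for no effect and Triacsin C treated wells for full effect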
# Starred values were filed as active, the others as inactive; i = inactive; / = no result shown. In the library only some 1% were active in any assay of this set; here they are far more common.
SMILES,HSV augment,NPR2 activator,Efflux pump inh,NPR1 activator,A1 inh,TAG inh,H9c2 TAG conf,others
CCOC(=O)[C@]12CCCCC/C=C\1N(CCc1ccc(Cl)cc1)C(=O)[C@H]2CC(=O)NCCCCc1ccccc1,/,-0.1,/,-1.5,/,/,/,
CCC(=O)Nc1c(-c2ccc(OC)cc2)c(=O)c2ccccc2n1C,i,2.4,0.0,2.3,0.8,61.0*,3.5,
CCN(CC)CC(=O)Nc1ccc(-c2nc3cc(NC(=O)CN(CC)CC)ccc3o2)cc1,i,-0.7,0.0,-1.9,0.3,48.3,/,
C=CC[C@@H](CC(=O)N(CCO)Cc1ccccc1)C(=O)N[C@H](COC(=O)[C@@H](CC=C)Cc1ccc(F)cc1)Cc1c[nH]c2ccccc12,/,-6.4,162.3*,-10.1,-1.6,61.8*,63.0*,Cmpd fluor yeast=104.5;Mdr1 pump inh=135.8*;CaCdr2 efflux inh=111.6;Cdr1 pump inh=135.5*
COC(=O)[C@]12C[C@H](CC(=O)N3CCSCC3)C(=O)N(Cc3ccc(Cl)cc3Cl)C1=C[C@H](C(C)C)O[C@@H]2C1CC1,/,-20.4,/,-25.4,/,/,/,
CS(=O)(=O)Nc1ccc(C(=O)N2CCCCC2)cc1,i,-4.3,0.0,-2.2,0.1,/,/,
CCOC(=O)CSc1cccc2cccnc12,i,15.6,0.0,7.8,0.1,95.7*,40.7*,
CC(c1cc(F)ccc1O)c1c[nH]c2ccccc12 (centres undefined),/,-14.8,/,4.7,/,/,/,
COc1ccc(C(C(=O)NC(C)(C)C)N(CC2CCCO2)C(=O)CCC(=O)Nc2cc(C)on2)cc1 (centres undefined),i,-5.5,0.8*,-5.2,0.7,50.4*,31.5,Cmpd fluor yeast=100.0;Mdr1 pump inh=-0.5;CaCdr2 efflux inh=98.1;Cdr1 pump inh=0.1
CC1(C)Cc2cccc(OCC(=O)Nc3ccc(OCC(N)=O)cc3)c2O1,i,-1.1,0.2,0.8,0.0,66.4*,-18.4,
CCOc1ccc2nc(-c3ccccc3)nc(SCC(=O)Nc3ncc(C)s3)c2c1,i,-5.2,0.1,-2.7,0.2,82.9*,81.1*,
CC(C)c1cc(C(C)C)c(S(=O)(=O)N2CCCC(C(=O)NCc3cccs3)C2)c(C(C)C)c1 (centres undefined),/,-1.9,/,-3.0,/,/,/,
CN1C2=N[C@H](c3ccccc3)CC(=O)N2/C(=C\c2ccccc2)C1Cc1ccccc1 (some centres undefined),/,-9.3,/,-4.5,/,/,/,
Cc1cc(C)c2nc(N3CCC(C(=O)NCCCN4CCCCC4)CC3)sc2c1,i,-7.4,0.0,-1.2,1.1,60.4*,33.0,
COc1cc2nc(NCCCN3CCN(C)CC3)n3nc(-c4ccccc4)nc3c2cc1OC,i,0.4,0.1,2.6,0.7,61.4*,40.6*,
Cc1cc(NS(=O)(=O)c2ccc(NC(=O)C(C(C)C)N3C(=O)c4ccccc4C3=O)cc2)nc(C)n1 (centres undefined),i,1.1,-0.1,-1.3,-2.2,/,/,
Cc1nn(-c2ccc([N+](=O)[O-])cc2)c2c1C(c1ccc(OC(F)F)cc1)N1C(=N2)C(=O)Nc2ccccc21 (centres undefined),i,6.2,1.6*,-1.2,0.3,65.5*,69.3*,Cmpd fluor yeast=115.9;Mdr1 pump inh=0.6;CaCdr2 efflux inh=133.0;Cdr1 pump inh=0.2

# Screening data as filed in PubChem BioAssay.
